This passage reports inhibition results from PubChem BioAssay AID1578 (Sanford-Burnham Center for Chemical Genomics, 2009).

Screen size: about 290,000 compounds; about 3,000 (1%) were called active. The sample holds actives, similar compounds and a random draw of the others, so the mix is not that of the screen. A number with no mark means an inactive call. Rule as the data show it: active = inhibition mostly above about 36% (no sharp cut-off); inactive = mostly below about 34%.

A short description of the experiment: inhibition of NOD1-driven NF-kB reporter – cell-based, luminescence, uHTS, primary screen (AID 1578).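 Also: HEK-293T reporter cells stimulated with the NOD1 agonist gamma-tri-DAP.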 The conditions noted are these: NOD1-driven NF-kB luciferase reporter cells, at 4 µM, stronger effect = higher value. For orientation: A reporter such as luciferase makes a cellular process visible.
As usually defined, the inhibition is the drop in the measured response relative to a control, in per cent. Regarding `Cc1cccc2nc(-c3ccccc3)nc(N3CCC(O)(c4ccc(Cl)cc4)CC3)c12`, the inhibition was -4.5%. The same measure for `CC(=O)c1ccc(NC(=O)c2cnn3ccccc23)cc1`: 63.1% (active); for `CCN1CCN(C(=S)c2ccc(O)cc2)CC1`: -31%; for `Cc1cccc(NC(=O)C2C3CCC4C(CCC32)C4(Cl)Cl)c1` (stereo unspecified): -38.6%. The same measure for `O=C1C(C=Nc2ccccc2O)=C(O)c2ccccc21`: -64.5%; for `Cc1ccccc1CN1CCC(n2nccc2NC(=O)c2cccnc2)CC1`: -23.7%. The value for `CC(CC(=O)N(C)C1CCCCC1)S(=O)(=O)c1ccc2c(c1)NC(=O)CO2` (stereo unspecified) was -10.5%; that for `c1cn(CCCNc2ncnc3sc4c(c23)CCC4)cn1` was 29.2%; that for `Cc1oc(-c2ccc3c(c2)OCCO3)cc1C(=O)O` was 89.2% (active).

As for `Cc1cccc2c(N)c3c(nc12)CCCC3` (tested in a mixture with another compound), the inhibition is 53.2% (active). Regarding `Cc1ccccc1NC(=O)CC1c2ccccc2CC(C)(C)N1C` (stereo unspecified), the inhibition is -25.6%. The same measure for `Cc1nc(N2CCN(c3ccccn3)CC2)c2c(C)c(C(=O)Nc3ccc(Cl)cc3)sc2n1`: -14%. As to `CCN(CC)S(=O)(=O)c1ccc(C(=O)Nc2cccc(C)c2)cc1`, the inhibition is -4.2%.

In the case of `CCC(=O)Nc1cccc(C2=NOC3(C2)C[C@H](C(N)=O)N(C(=O)Cc2ccc([N+](=O)[O-])cc2)C3)c1` (stereo partly specified), the inhibition was 0%. With `COc1cccc(-n2cnc3sc(C)cc3c2=O)c1`, the inhibition was -25.1%. For `CCN(CC)c1ccc(/C=N/Nc2nc3ccccc3[nH]2)cc1`, the inhibition was 105% (active). In the case of `CCN(CC)c1ccc(/C=N/Nc2nc3ccccc3[nH]2)c(O)c1`, the inhibition is 11.9%. The value for `Oc1ccc(/C=N/NC(=S)N2CCOCC2)cc1` was 4.2%. The value for `CCC(=O)NC(=S)Nc1ccccc1C(=O)NC1CCCCC1` was -10.9%; that for `CCN1C(=O)C(CC(=O)Nc2ccc(OC)cc2)N(CCCN2CCN(c3ccc(F)cc3)CC2)C1=S` (stereo unspecified) was -47.7%; that for `O=C(NCC1CCCO1)c1ccc(S(=O)(=O)N2CCC(c3nc4ccc(Cl)cc4[nH]3)CC2)cc1` (stereo unspecified) was -25.9%.

In the case of `COc1ccc(NC2=NC(=S)N(c3ccccc3C)C23CCCCC3)cc1`, the inhibition is -2.5%. For the compound `COc1ccc(N(C(C)C(=O)N/N=C/c2ccc(OC(C)C)cc2)S(C)(=O)=O)cc1` (stereo unspecified), the inhibition was 14.7%.

`COc1cc(OC)c(OC)cc1/C=C1/Cc2ccccc2C1=O`: the inhibition was -5%. The same measure for `CCCCNC1=CC(=O)C(=O)c2ccccc21`: -7.1%; for `CC(CN1CCOCC1)OC(=O)c1ccc(C(C)(C)C)cc1` (stereo unspecified): 68.1% (active). As for `Cc1cc(C)nc(NS(=O)(=O)c2ccc(NC(=O)c3ccccc3[N+](=O)[O-])cc2)n1`, the inhibition was -22.1%. The same measure for `CC(C)(C(=O)N[C@H](CO)c1ccccc1)C(=O)N[C@H](CO)c1ccccc1`: 95% (active). Take `COCCCNC(=O)CCN1C(=O)COc2ccccc21`: the inhibition is 9.8%. For `CC(=O)OC(C(=O)NC1CCCCC1)c1ccc(Cl)c(Cl)c1` (stereo unspecified), the inhibition is -34.6%. `CCOc1ccc(N(CC(=O)N2CCCCC2)S(=O)(=O)c2ccc(Cl)cc2)cc1`: the inhibition was 5.7%. Regarding `CC(C)C(=O)N1CCC2(CC1)Oc1ccc(Cl)cc1C(=O)C21CC(c2ccc(Cl)cc2)=NO1` (stereo unspecified), the inhibition is -3.8%.

In the case of `O/N=C\c1ccc(-c2ccccc2)o1`, the inhibition is 3.8%.

Consider `COc1ccc(/C=C2\N=C(SC)N(C)C2=O)cc1`, for which the inhibition is 3.7%. For the compound `Cc1ccc(C(=O)NCCn2cc(SCC(=O)Nc3cc(C)on3)c3ccccc32)cc1`, the inhibition is -10.3%. The same measure for `CCOc1ccc(-c2nc(CSCC(=O)N3CCN(C(=O)c4ccco4)CC3)c(C)o2)cc1`: -28.8%. In the case of `CC1CN(S(=O)(=O)c2cccs2)CC(C)O1` (stereo unspecified), the inhibition was 34.6% (active). The same measure for `Cc1cc(NC(=O)Nc2cccc(C(F)(F)F)c2)no1`: -7.7%; for `O=C1c2ccccc2C(=O)C1c1ccccn1`: -8.4%.

For the compound `CC(C)=CCN1CCN(C/C(Cl)=C/c2ccccc2)CC1CCO` (stereo unspecified), the inhibition is 1.6%. The same measure for `CCOCC(=O)Nc1c(C(=O)N2CCN(c3ncccn3)CC2)oc2ccccc12`: -37.9%; for `C#CC(=O)N(c1ccc(OC)cc1OC)C(C(=O)NC1CCCC1)c1cccs1` (stereo unspecified): 74.7% (active); for `COc1ccc(NC(=S)c2ccncc2)cc1`: -9.9%. The same measure for `CCCCn1c(=O)[nH]c(=O)c2c1nc(Cn1ncc(Cl)c(Cl)c1=O)n2CCC`: 85% (active); for `CCOC(=O)/C(C#N)=N/Nc1c(S(=O)(=O)Cc2ccco2)csc1C(=O)OC`: -12.9%. Turning to `Cc1ccc(NC(=O)c2cc3ccccc3oc2=O)cc1S(=O)(=O)N(C)C`, the inhibition is 98.1% (active). In the case of `CC(=O)c1cn(CC(=O)Nc2ccccc2F)c2ccccc12`, the inhibition is 14.5%. The value for `Cc1cc(C(=O)NCC2COc3ccccc3O2)c2ccccc2n1` (stereo unspecified) was -14.4%.

With `C=CCN=C1NN=C(c2ccc3c(c2)OCCO3)CS1`, the inhibition was 67.8% (active).

Take `NS(=O)(=O)c1ccc(CNC(=O)c2cccnc2Cl)cc1`: the inhibition was -10.3%. The same measure for `CCC(=O)/C=C1/Sc2ccc(OC)cc2N1CC`: 22.6%. In the case of `CC1=NNC(=O)/C1=C\c1cn(-c2ccccc2)nc1-c1ccc(Cl)cc1`, the inhibition is -47.4%. The same measure for `Oc1ccccc1C1Nc2cccc3cccc(c23)N1`: 7.9%; for `CC1=C(C(=O)OCc2ccc3c(c2)OCO3)C(c2cccc([N+](=O)[O-])c2)NC(=O)N1` (stereo unspecified): 63.2% (active). The value for `COc1ccc(OC)c(CCNC(=O)c2ccccc2NC(=O)C2=C(C)OCCS2)c1` was -12.2%; that for `CCN1CCN(c2nc3c(c(=O)n(C)c(=O)n3C)n2Cc2cccc3ccccc23)CC1` was -7.8%; that for `O=C(COC(=O)c1cncc(Br)c1)NCCC1=CCCCC1` was -8.5%. Consider `Cc1cc(Cl)ccc1NC(=O)CCCN1C(=O)CCC1=O`, for which the inhibition is 1.3%. `Cc1cc(C)c(C#N)c(SCC(=O)c2ccccc2)n1`: the inhibition is -26.8%. The value for `CCOC(=O)N1CCN(C(=O)C2CCC(=O)N2C(C)C)CC1` (stereo unspecified) was 3.6%; that for `CCOCCCNC(=S)Nc1ccc2nc(N3CCOCC3)cc(C)c2c1` was -4%; that for `COc1c(OC)c(O)c2c(=O)cc(-c3c(O)cccc3O)oc2c1OC` was 2.2%. The value for `CCOC(=O)c1c(-c2ccccc2)csc1NC(=O)C(C)NCc1ccco1` (stereo unspecified) was 1.6%; that for `CN1CCN(CC2(O)CCN(S(=O)(=O)c3ccc(Cl)cc3)CC2)CC1` was -21.7%; that for `O=[N+]([O-])c1cc(CN2CCN(c3ccccc3)CC2)c(O)c2ncccc12` was 31.8%.

With `CCOC(=O)c1c(CN2CCOCC2)n(-c2ccccc2)c2cc(Br)c(O)cc12`, the inhibition was 67% (active). The same measure for `CC1CC(NC(=O)Cc2ccc(Br)cc2)CC(C)(C)C1` (stereo unspecified): -9.8%. The value for `O=C(Nc1ccc(N2CCCCCC2)cc1)c1ccccc1Cl` was -33.9%; that for `COc1cc(CNCc2cc(OC)ccc2OC)cc(OC)c1` was -5.3%; that for `O=C(NCC1CCCO1)c1cc2ccccc2nc1Cl` (stereo unspecified) was -20.2%.

Consider `Cc1cccc(NC(=S)Nc2ccccn2)c1`, for which the inhibition is -0.2%. The same measure for `Cc1[nH]nc2c1C(c1ccc3c(c1)OCO3)C(C#N)=C(N)O2` (stereo unspecified): -33.1%; for `COc1ccc(Nc2nc(-c3c(C)nc4ncccn34)cs2)cc1`: 17.6%.

`COc1ccc(NC(=S)Nc2ccccn2)cc1`: the inhibition is 6.6%. Turning to `CN1C(=S)SC(/[N+]([O-])=C/c2ccc(Cl)cc2)C1(C)C` (stereo unspecified), the inhibition is 12%. The value for `O=S(=O)(Nc1ccc2c(c1)CCC2)c1cccs1` was 11.6%; that for `COc1ccc(OCC(=O)NCCCn2ccnc2)cc1` was 9.1%. In the case of `O=C(CN(Cc1ccccc1)C(=O)CCC(=O)Nc1nccs1)NCc1ccco1`, the inhibition is -21.9%. The same measure for `O=C(Nc1cccc(Cl)c1)c1cccnn1`: -9.2%. The value for `O=C(C#Cc1ccccc1)c1ccco1` was 72.9% (active); that for `Cc1cc(=O)[nH]c(SCC(=O)Nc2ccc(Br)cc2)c1C#N` was 67.2% (active). The value for `COc1ccc(OCC(=O)Nc2ccc(S(=O)(=O)N3CCCCCC3)cc2)cc1` was -7.8%.

Turning to `CC(CN1CCOCC1)OC(=O)c1ccc(Br)cc1` (stereo unspecified), the inhibition is -14.8%. The same measure for `O=C(CSCC(=O)Nc1ccccc1)N/N=C/c1c(O)ccc2ccccc12`: 86.4% (active); for `C=CCN(C(=O)CSc1nc2[nH]ncc2c(=O)n1-c1ccccc1OC)c1ccccc1`: -29%; for `CC(=O)c1ccc(Oc2ccc(C(=O)c3ccc(C)c(C)c3)cc2[N+](=O)[O-])cc1`: 69.6% (active). The value for `CC(C)NC(=O)C(=O)NCCN1CCN(C(=O)c2ccc(C(C)(C)C)cc2)CC1` was -31.9%; that for `N/C(=N\NC(=O)c1sccc1OCc1ccc(Cl)cc1Cl)c1ccccn1` was -6%. The same measure for `CCCOc1ccc(C(=O)CCN2CCCCC2)cc1`: 35.7%; for `COc1cc(OC)c(OC)cc1/C=C1\CCC(C2CCCC2)C1=O` (stereo unspecified): -28.9%. Take `Cc1ccc(C(=O)c2coc3cc([N+](=O)[O-])c(O)c([N+](=O)[O-])c23)cc1`: the inhibition is 21.2%. The same measure for `CCOc1ncccc1C(=O)Nc1cc(S(=O)(=O)N2CCOCC2)ccc1N1CCCC1`: 0.1%; for `COc1ccc(CN2CCN(C(=O)CCC(=O)Nc3nnc(C4CCCCC4)s3)CC2)cc1F`: 26.9%; for `CCOC(=O)CS(=O)(=O)c1nc(-c2ccccc2)cc(C(F)(F)F)n1`: 69.2% (active). As to `CCN(CC)c1nc(N)nc(N(c2ccccc2)c2ccccc2)n1`, the inhibition was 13.6%. The same measure for `CS(=O)(=O)c1ccc(C(=O)NCCN2C(=O)S/C(=C\c3cccnc3)C2=O)cc1[N+](=O)[O-]`: 93.4% (active). The value for `O=C(NCC(Cl)c1ccc2ccccc2c1)c1c(F)cccc1F` (stereo unspecified) was 31.2% (active); that for `c1ccc2nc(-c3ccc(N4CCOCC4)cc3)ccc2c1` was 11%. With `COc1ccc(-c2[nH]c(-c3ccc(C)cc3)nc2SCC(=O)Nc2nccs2)cc1`, the inhibition was -13.3%.

In the case of `COc1ccc(CNC(=O)C2CCCN(S(=O)(=O)c3ccc(Br)s3)C2)cc1` (stereo unspecified), the inhibition was -13.3%. The same measure for `O=c1c2c(nc3cc(-c4ccc(F)cc4)[nH]n13)CCCC2`: -40.5%.
